The panel holds about 83,000 compounds, 20% with a hit somewhere; the sample as a whole holds those more often.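 In brief: 96-well plates, 48 h treatment, single concentration, percent growth endpoint.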 A number with no mark means an inactive call. Activity calls are given as the source filed them. How the source made its calls: active means growth percent below 10; inactive means the rest.

The test system of the assay is HL-60(TB) leukemia. Put plainly: NCI-60 one-dose screen, 48 h (100 = growth as untreated, 0 = no growth, -100 = all killed). Conditions: 10 µM unless noted.
Regarding `CN(CCOc1ccc(C#N)cc1)CCOc1ccc(C#N)cc1`, the growth is 42.4%.

With `c1ccc([Se]CCCN2CCN(CCC[Se]c3ccccc3)CC2)cc1`, the growth was 105%.

Consider `C[C@H]1C(=O)C23CCC1C[C@@]21O[C@@H]2C(C)(C)C=CC(=O)C23COC1=O`, for which the growth was 97.8%.

For `CN1CCN(C(=O)OCc2nc3c(N4CCOCC4)nc(-c4ccccc4)nc3n2C)CC1`, the growth is -32.5% (active).

`COc1ccc(/C=C2\CN(Cc3cn(CCCNc4ccnc5cc(Cl)ccc45)nn3)C/C(=C\c3ccc(OC)c(OC)c3)C2=O)cc1OC`: the growth is -38% (active).

With `CC(C)(C)OC(=O)N1CC(Cn2cc(C(F)(F)F)c3c(Cl)ncnc32)C1`, the growth is -67.5% (active).

`Cn1cc(-c2nnc(-c3cn(C)c4ncccc34)o2)c2ccccc21`: the growth is 12.5%.

As for `Cc1nn(-c2ccccc2)c2c1oc(=O)c1cc(Cl)ccc12`, the growth is 84.3%.

As to `OC1(c2ccc(Cl)c(C(F)(F)F)c2)CCN(CCCC(c2ccc(F)cc2)c2ccc(F)cc2)CC1`, the growth is -49.6% (active).

In the case of `CSc1nn2c(-c3cc4cc(Br)ccc4oc3=O)ccnc2c1C#N`, the growth is 102%.

As to `c1ccc(-c2[nH]c3ccccc3c2-c2ccccc2)cc1`, the growth is 78.7%.

Take `Nc1ccccc1NC(=O)c1ccc(CN2CCC/C(=C\c3ccccn3)C2=O)cc1`: the growth is -18% (active).

Regarding `COc1ccc(C(=O)Cn2c(C(=O)c3ccccc3)nc3ccccc32)cc1`, the growth is -27.5% (active).

Turning to `Fc1ccc(C2CC(c3cccc(Nc4ccncc4)c3)=NN2c2ccc(Cl)cc2)cc1` (stereo not given), the growth is 17.2%.

`O=C1c2ccccc2OC=C(c2ccccc2)N1CCCCNc1ccc(F)cc1`: the growth was 45.3%.

For the compound `N#C/C(=C\c1ccc2c(c1)OCO2)n1nnc2ccccc21`, the growth is -10.9% (active).

Take `C/C(=N\NC(=O)c1ccncc1)c1ccc(N)cc1`: the growth is 90.2%.

On to `Cc1ccc(C(=O)/C(=C\c2ccc([N+](=O)[O-])cc2)S(=O)Cc2ccc(Cl)cc2)cc1` (stereo not given), for which the growth is 33.9%.

`O=C1/C(=C/c2ccccc2O)CC/C1=C\c1ccccc1O`: the growth is 11.9%.

In the case of `CCCNC(=O)Oc1ccc(/C(=C(/C)Cc2ccc(OC)cc2)c2ccc(OCCN3CCCC3)cc2)cc1`, the growth is 51.9%.

Regarding `Oc1ccc(N=Nc2ccccn2)c(O)c1`, the growth is -37.3% (active).

On to `CCc1nc2ccc(Cc3ccc(C(=O)NO)cc3)cc2c(=O)n1CCc1ccccc1`, for which the growth was -20.3% (active).

Turning to `C[C@@H]1NC(=O)[C@H](Cc2ccccc2)N(Cc2cccnc2)C1=O`, the growth is 103%.

On to `O=c1c2cc(C(F)(F)F)ccc2sc2c(NCCCNCCO)nc3ccccc3c12`, for which the growth was -19% (active).

`CNS(=O)(=O)c1ccc(Cl)c(Cl)c1`: the growth is 137%.

Consider `COc1cccc2nc3n(c12)C(c1c(F)cccc1F)SC3` (stereo not given), for which the growth is 70.3%.

For `CC/C=C\CCC/C=C1/C(=O)C=C[C@@H]1C/C=C\CCCC(=O)OC`, the growth was -9.11% (active).

For the compound `N/C(=N/N=C/c1ccccc1)N/N=C\c1ccccc1`, the growth was 44.2%.

Regarding `Cc1ccc(NC(=O)c2sc3nc(C)c(C(=O)c4ccccc4)cc3c2N)cc1`, the growth was 84.2%.

With `C[C@H](C(=O)N[C@@H](Cc1ccc(-c2ccccc2)cc1)C(=O)NC1CC(C)(C)NC(C)(C)C1)c1ccc(-c2ccccc2)c(F)c1`, the growth is -59.1% (active).

For `CC(C)[C@@H]1C=C2CC[C@H]3[C@](C)(CN)CCC[C@]3(C)[C@H]2CC1`, the growth is 70.1%.

As for `O=C1C(Cl)=C(Nc2cccc3cc4ccccc4nc23)C(=O)c2ccccc21`, the growth was 47.8%.

As for `O=C(/C=C/c1ccc(Cl)cc1)c1ccccc1`, the growth is 99.9%.

In the case of `N#Cc1ccc(O)c(C2=NCC(c3ccccc3)O2)c1` (stereo not given), the growth is 14.5%.

Regarding `C=C1c2nc3ccccc3n2C=C(c2ccc(Cl)cc2)N1Cc1ccc(OC)cc1`, the growth is 53%.

Turning to `CC(=O)OC1Oc2ccccc2-c2oc3nc(=N)n(C)c-3cc21` (stereo not given), the growth is 94.4%.

As for `Cc1cc(-c2ccc(N=Nc3c(S(=O)(=O)O)cc4cc(S(=O)(=O)O)cc(O)c4c3O)c(C)c2)ccc1N=Nc1c(S(=O)(=O)O)cc2cc(S(=O)(=O)O)cc(O)c2c1O`, the growth is 119%.

Consider `CC(CO)(CO)C(=O)O`, for which the growth is 108%.

`O=C1CCc2c(sc3[nH]c(=S)n(-c4cc(C(F)(F)F)cc(C(F)(F)F)c4)c(=O)c23)C1`: the growth is -14.2% (active).

As to `Oc1[nH]c2ccccc2c1/C=c1/cc2c(c(-c3ccc(F)cc3)n1)=Nc1ccccc1-2`, the growth was -39.1% (active).
